# Several values for one entry are separate records, joined by “and”; a condition that tells them apart may be missing. Identical values can stand only once. In all, about 5,500 compounds went through this assay and about 2,000 (36%) were called active. Roughly 18% stayed inconclusive and do not appear here. This is one part of the list. A number with no mark means an inactive call. No stated cut-off is given here; in the data, active means normalized growth mostly below about 0.91 (no sharp cut-off); inconclusive means no clear call, values can overlap the other calls; inactive means mostly above about 0.92.
# Assay: chemical genetic growth profiling, strain panel (AID 1159580);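 further: tested at 20 µM; growth read once vehicle control cultures reached saturation at 30 °C; 1 = growth at the plate median or of vehicle wells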
# Details: growth OD
structure (smiles),measurement,setting,value
O=C1c2ccccc2C(=O)C1c1ccccc1,normalized growth,"S. cerevisiae deletion strains, locus YKL085W, strain MDH1 (second series), stronger effect = lower value",0.994
same,normalized growth,"S. cerevisiae deletion strains, locus YKL085W, strain MDH1, stronger effect = lower value",0.994
same,normalized growth,"S. cerevisiae deletion strains, locus YKL160W, strain elf1, stronger effect = lower value",1
same,normalized growth,"S. cerevisiae deletion strains, locus YKL190W, strain CNB1, stronger effect = lower value",1
same,normalized growth,"S. cerevisiae deletion strains, locus YKR001C, strain vps1, stronger effect = lower value",1.01
same,normalized growth,"S. cerevisiae deletion strains, locus YKR026C, strain gcn3, stronger effect = lower value",0.976
same,normalized growth,"S. cerevisiae deletion strains, locus YKR091W, strain srl3, stronger effect = lower value",0.997
same,normalized growth,"S. cerevisiae deletion strains, locus YLL001W, strain dnm1, stronger effect = lower value",1
same,normalized growth,"S. cerevisiae deletion strains, locus YLL026W, stronger effect = lower value",0.993
same,normalized growth,"S. cerevisiae deletion strains, locus YLL041C, strain sdh2, stronger effect = lower value",1
same,normalized growth,"S. cerevisiae deletion strains, locus YLR027C, strain aat2, stronger effect = lower value",0.998
same,normalized growth,"S. cerevisiae deletion strains, locus YLR039C, strain RIC1, stronger effect = lower value",0.983 and 0.913
same,normalized growth,"S. cerevisiae deletion strains, locus YLR058C, strain SHM2 (second series), stronger effect = lower value",0.932 (active)
same,normalized growth,"S. cerevisiae deletion strains, locus YLR058C, strain SHM2, stronger effect = lower value",1.01
same,normalized growth,"S. cerevisiae deletion strains, locus YLR085C, strain ARP6, stronger effect = lower value",0.972
same,normalized growth,"S. cerevisiae deletion strains, locus YLR102C, strain apc9, stronger effect = lower value",1.01
same,normalized growth,"S. cerevisiae deletion strains, locus YLR113W, strain HOG1, stronger effect = lower value",0.934
same,normalized growth,"S. cerevisiae deletion strains, locus YLR221C, strain rsa3, stronger effect = lower value",1
same,normalized growth,"S. cerevisiae deletion strains, locus YLR258W, strain gsy2, stronger effect = lower value",1.02
same,normalized growth,"S. cerevisiae deletion strains, locus YLR262C, strain YPT6 (second series), stronger effect = lower value",1
same,normalized growth,"S. cerevisiae deletion strains, locus YLR262C, strain YPT6, stronger effect = lower value",0.967 and 0.909
same,normalized growth,"S. cerevisiae deletion strains, locus YLR268W, strain sec22, stronger effect = lower value",1.03
same,normalized growth,"S. cerevisiae deletion strains, locus YLR320W, strain mms22, stronger effect = lower value",1.01
same,normalized growth,"S. cerevisiae deletion strains, locus YLR330W, strain CHS5, stronger effect = lower value",0.999
same,normalized growth,"S. cerevisiae deletion strains, locus YLR342W, strain FKS1 (second series), stronger effect = lower value",1.01
same,normalized growth,"S. cerevisiae deletion strains, locus YLR342W, strain FKS1, stronger effect = lower value",0.998
same,normalized growth,"S. cerevisiae deletion strains, locus YLR357W, strain rsc2, stronger effect = lower value",1.03
same,normalized growth,"S. cerevisiae deletion strains, locus YLR370C, strain arc18, stronger effect = lower value",1
same,normalized growth,"S. cerevisiae deletion strains, locus YLR371W, strain rom2, stronger effect = lower value",1.01
same,normalized growth,"S. cerevisiae deletion strains, locus YLR384C, strain iki3, stronger effect = lower value",1
same,normalized growth,"S. cerevisiae deletion strains, locus YLR418C, strain cdc73, stronger effect = lower value",0.98
same,normalized growth,"S. cerevisiae deletion strains, locus YML016C, strain PPZ1, stronger effect = lower value",1
same,normalized growth,"S. cerevisiae deletion strains, locus YML032C, strain rad52, stronger effect = lower value",1.01
same,normalized growth,"S. cerevisiae deletion strains, locus YML094W, strain GIM5, stronger effect = lower value",0.945
same,normalized growth,"S. cerevisiae deletion strains, locus YML120C, strain ndi1, stronger effect = lower value",1.01
same,normalized growth,"S. cerevisiae deletion strains, locus YML124C, strain tub3, stronger effect = lower value",1.01
same,normalized growth,"S. cerevisiae deletion strains, locus YMR058W, strain fet3, stronger effect = lower value",0.999
same,normalized growth,"S. cerevisiae deletion strains, locus YMR078C, strain ctf18, stronger effect = lower value",1.01
same,normalized growth,"S. cerevisiae deletion strains, locus YMR125W, strain sto1, stronger effect = lower value",0.995
same,normalized growth,"S. cerevisiae deletion strains, locus YMR129W, stronger effect = lower value",0.992
same,normalized growth,"S. cerevisiae deletion strains, locus YMR205C, strain PFK2, stronger effect = lower value",1.01
same,normalized growth,"S. cerevisiae deletion strains, locus YMR219W, strain ESC1, stronger effect = lower value",0.954
same,normalized growth,"S. cerevisiae deletion strains, locus YMR223W, strain ubp8, stronger effect = lower value",1
same,normalized growth,"S. cerevisiae deletion strains, locus YMR231W, strain pep5, stronger effect = lower value",1
same,normalized growth,"S. cerevisiae deletion strains, locus YMR263W, strain SAP30, stronger effect = lower value",1.01
same,normalized growth,"S. cerevisiae deletion strains, locus YMR307W, strain GAS1, stronger effect = lower value",1.01
same,normalized growth,"S. cerevisiae deletion strains, locus YNL067W, strain RPL9B, stronger effect = lower value",0.999
same,normalized growth,"S. cerevisiae deletion strains, locus YNL071W, strain lat1, stronger effect = lower value",1
same,normalized growth,"S. cerevisiae deletion strains, locus YNL128W, strain TEP1, stronger effect = lower value",1.02
same,normalized growth,"S. cerevisiae deletion strains, locus YNL153C, strain GIM3, stronger effect = lower value",0.996 and 0.979
same,normalized growth,"S. cerevisiae deletion strains, locus YNL183C, strain NPR1, stronger effect = lower value",0.939
same,normalized growth,"S. cerevisiae deletion strains, locus YNL209W, strain ssb2, stronger effect = lower value",1.01
same,normalized growth,"S. cerevisiae deletion strains, locus YNL233W, strain BNI4, stronger effect = lower value",1
same,normalized growth,"S. cerevisiae deletion strains, locus YNL248C, strain rpa49, stronger effect = lower value",1
same,normalized growth,"S. cerevisiae deletion strains, locus YNL250W, strain rad50, stronger effect = lower value",0.989
same,normalized growth,"S. cerevisiae deletion strains, locus YNL271C, strain bni1, stronger effect = lower value",1
same,normalized growth,"S. cerevisiae deletion strains, locus YNL298W, strain CLA4 (second series), stronger effect = lower value",0.968
same,normalized growth,"S. cerevisiae deletion strains, locus YNL298W, strain CLA4, stronger effect = lower value",0.994
same,normalized growth,"S. cerevisiae deletion strains, locus YNL307C, strain MCK1, stronger effect = lower value",1
same,normalized growth,"S. cerevisiae deletion strains, locus YNL322C, strain KRE1 (second series), stronger effect = lower value",1
same,normalized growth,"S. cerevisiae deletion strains, locus YNL322C, strain KRE1, stronger effect = lower value",1 and 0.969
same,normalized growth,"S. cerevisiae deletion strains, locus YNR030W, strain Alg12, stronger effect = lower value",0.969
same,normalized growth,"S. cerevisiae deletion strains, locus YNR049C, strain mso1, stronger effect = lower value",0.998
same,normalized growth,"S. cerevisiae deletion strains, locus YNR052C, strain pop2, stronger effect = lower value",1.01
same,normalized growth,"S. cerevisiae deletion strains, locus YOL006C, strain TOP1, stronger effect = lower value",0.964
same,normalized growth,"S. cerevisiae deletion strains, locus YOL012C, strain htz1",0.826
same,normalized growth,"S. cerevisiae deletion strains, locus YOL147C, strain pex11, stronger effect = lower value",1.01
same,normalized growth,"S. cerevisiae deletion strains, locus YOR001W, strain rrp6, stronger effect = lower value",1.01
same,normalized growth,"S. cerevisiae deletion strains, locus YOR061W, strain CKA2, stronger effect = lower value",1
same,normalized growth,"S. cerevisiae deletion strains, locus YOR069W, strain VPS5, stronger effect = lower value",1
same,normalized growth,"S. cerevisiae deletion strains, locus YOR070C, strain gyp1, stronger effect = lower value",0.996
same,normalized growth,"S. cerevisiae deletion strains, locus YOR080W, strain dia2, stronger effect = lower value",1
same,normalized growth,"S. cerevisiae deletion strains, locus YOR083W, strain WHI5, stronger effect = lower value",0.999
same,normalized growth,"S. cerevisiae deletion strains, locus YOR106W, strain vam3, stronger effect = lower value",1.01
same,normalized growth,"S. cerevisiae deletion strains, locus YOR136W, strain idh2, stronger effect = lower value",1.01
same,normalized growth,"S. cerevisiae deletion strains, locus YOR144C, strain elg1, stronger effect = lower value",1
same,normalized growth,"S. cerevisiae deletion strains, locus YOR184W, strain ser1, stronger effect = lower value",1.02
same,normalized growth,"S. cerevisiae deletion strains, locus YOR231W, strain MKK1, stronger effect = lower value",0.992
same,normalized growth,"S. cerevisiae deletion strains, locus YOR265W, strain rbl2, stronger effect = lower value",0.995
same,normalized growth,"S. cerevisiae deletion strains, locus YOR270C, strain vph1, stronger effect = lower value",1.01
same,normalized growth,"S. cerevisiae deletion strains, locus YOR290C, strain snf2, stronger effect = lower value",0.997
same,normalized growth,"S. cerevisiae deletion strains, locus YOR316C, strain cot1, stronger effect = lower value",1.01
same,normalized growth,"S. cerevisiae deletion strains, locus YPL051W, strain arl3, stronger effect = lower value",1
same,normalized growth,"S. cerevisiae deletion strains, locus YPL055C, strain LGE1, stronger effect = lower value",1 and 0.972
same,normalized growth,"S. cerevisiae deletion strains, locus YPL078C, strain atp4, stronger effect = lower value",1
same,normalized growth,"S. cerevisiae deletion strains, locus YPL106C, strain sse1, stronger effect = lower value",1.01
same,normalized growth,"S. cerevisiae deletion strains, locus YPL240C, strain hsp82, stronger effect = lower value",1
same,normalized growth,"S. cerevisiae deletion strains, locus YPL241C, strain CIN2, stronger effect = lower value",1.21 [resistant] (active)
same,normalized growth,"S. cerevisiae deletion strains, locus YPL256C, strain CLN2, stronger effect = lower value",0.917
same,normalized growth,"S. cerevisiae deletion strains, locus YPR119W, strain clb2, stronger effect = lower value",1.01
same,normalized growth,"S. cerevisiae deletion strains, locus YPR135W, strain CTF4, stronger effect = lower value",0.934
same,normalized growth,"S. cerevisiae deletion strains, locus YPR141C, strain kar3, stronger effect = lower value",0.987
same,normalized growth,"S. cerevisiae deletion strains, locus YPR163C, strain tif3, stronger effect = lower value",1.01
same,normalized growth,"S. cerevisiae deletion strains, locus YPR167C, strain met16, stronger effect = lower value",1.01
same,normalized growth,"S. cerevisiae deletion strains, strain wtn01, stronger effect = lower value",1.01
same,normalized growth,"S. cerevisiae strains, strain wild type, stronger effect = lower value",0.999 and 0.961

# Source: PubChem BioAssay AID1159580 (chemical genetic matrix, 2015)
